Among the data in PubChem BioAssay are z-score values, retold here.

Sequence of NADPH oxidase 5 (Homo sapiens) (Q96PH1 whole entry, looked up): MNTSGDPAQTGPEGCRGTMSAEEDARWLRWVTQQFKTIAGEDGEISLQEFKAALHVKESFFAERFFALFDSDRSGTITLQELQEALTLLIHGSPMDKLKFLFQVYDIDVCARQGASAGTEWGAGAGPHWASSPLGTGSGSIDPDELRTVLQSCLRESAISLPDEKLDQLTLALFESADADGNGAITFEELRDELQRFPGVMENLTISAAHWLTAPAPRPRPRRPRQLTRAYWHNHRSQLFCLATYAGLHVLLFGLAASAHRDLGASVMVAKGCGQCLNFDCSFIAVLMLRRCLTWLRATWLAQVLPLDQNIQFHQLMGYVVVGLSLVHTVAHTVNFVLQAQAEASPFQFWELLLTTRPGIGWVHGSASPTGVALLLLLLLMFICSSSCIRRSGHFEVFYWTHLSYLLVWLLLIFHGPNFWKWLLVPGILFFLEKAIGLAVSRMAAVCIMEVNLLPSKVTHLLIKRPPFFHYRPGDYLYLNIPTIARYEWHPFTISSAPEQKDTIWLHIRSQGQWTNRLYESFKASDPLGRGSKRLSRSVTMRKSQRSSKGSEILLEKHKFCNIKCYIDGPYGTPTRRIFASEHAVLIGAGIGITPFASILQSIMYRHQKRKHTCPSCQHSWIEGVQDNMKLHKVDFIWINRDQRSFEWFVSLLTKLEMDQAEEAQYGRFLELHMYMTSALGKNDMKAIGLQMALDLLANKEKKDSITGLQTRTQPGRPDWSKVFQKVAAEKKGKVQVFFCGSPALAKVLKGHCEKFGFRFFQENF

The test has as its target NADPH oxidase 5 (Homo sapiens) (UniProt Q96PH1). The experiment in a line: compounds shifting NOX5 Amplex Red fluorescence – cell-based, HEK293-NOX5, NOX inhibitor project, primary screen (AID 1161). Conditions: HEK293-NOX5, ionomycin, 45 min, higher = more signal.
For `COCCCNC(=O)[C@@]1(Sc2ccc(C)cc2)CC(=O)N(Cc2ccccc2)[C@@H]1c1ccc(CO)cc1I`, the z-score was found to be 1.26.
As for `COC(=O)[C@H](C)NC(=O)CCC1CC(OC(=O)NCCc2ccc(F)cc2)CC2(CCCC(COC(=O)NCC(c3ccccc3)c3ccccc3)O2)O1` (stereo partly specified), the z-score was determined as 0.185.
In the case of `COc1ccccc1CN1C(=O)c2ccccc2[C@@H](C(=O)NCC(F)(F)F)[C@@H]1c1ccc(CO)cc1` it was -0.0947; in that of `Cc1cc2c(c(=O)o1)[C@H](O)[C@H]1O[C@H]1C2=O`, -1.39.
With `CCN(CC)c1ccc(N2CC=CC34O[C@@H]5/C=C\CCC(C)OC(=O)C5[C@H]3C(=O)N(CCCO)[C@@H]4C2=O)cc1` (stereo partly specified), the z-score stood at 0.975.
For `O=C1O[C@@H](c2ccccc2)[C@@H](c2ccccc2)N2[C@@H](c3ccccc3OCCO)[C@]3(C(=O)Nc4ccc(C#CCCO)cc43)[C@@H](C(=O)O)[C@H]12`, the z-score was -0.847.
`COc1ccc([Si](C)(C)[C@@H]2[C@@H](CC(=O)N3CCC[C@H]3CO)O[C@]3(C(=O)N(Cc4cccc(N5CCC5=O)c4)c4ccccc43)[C@H]2C)cc1`: the z-score stood at 4.02.
With `CC(C)(C)N1CC=CC23O[C@@H]4C=CCCOC(=O)C4[C@H]2C(=O)N(CCCCCO)[C@@H]3C1=O` (stereo partly specified) the figure was 1.75; with `COc1cccc([C@@H]2Oc3ccc(Br)cc3C(=O)[C@H]2O)c1`, -0.879; with `CO[C@H]1COC(=O)[C@@H]2CCCN2C(=O)CC=C[C@@H](C)[C@H](OC)COC(=O)CC=C[C@@H]1C`, 0.557.
Consider `CC(CCN1CCc2nc(-c3ccccc3)c(-c3ccccc3)cc2C1)=NO[C@H](C)c1cn([C@@H]2COC[C@H]2O)nn1`, for which the z-score is -0.331.
For `COC(=O)[C@H]1COC(c2ccc(OCCCO)cc2)=N1`, the z-score is -0.663.
Regarding `O=C1[C@H]2[C@H]3[C@H](O)[C@H](O)CC(=NOC[C@@H](O)COCc4ccco4)[C@H]3CC[C@H]2C(=O)N1Cc1ccc2c(c1)OCO2`, the z-score was 0.00627.
With `CC[C@@H](c1ccccc1)n1c(=O)n2n(c1=O)[C@H]1[C@H](O)[C@@H]3O[C@@H]3C(=NOCC=C(C)CCC=C(C)C)[C@H]1CC2` the figure was -1.35; with `C[C@@H](c1ccccc1)N1C(=O)[C@H]2[C@H]3[C@H](O)[C@H](O)CC(=NOC[C@@H](O)COCc4ccco4)[C@@H]3CC[C@H]2C1=O`, -0.681.
With `CO[C@H]1O[C@H](CO)[C@@H](OC(=O)Nc2ccc3c(c2)OCO3)[C@H](OC(=O)Nc2ccccc2-c2ccccc2)[C@@H]1OC(=O)Nc1ccccc1-c1ccccc1`, the z-score was -0.303.
In the case of `NCCCCCNC(=O)[C@@H]1C[C@@H]2C(=O)N3CCC[C@H]3C(=O)N2[C@@H]1c1cccc(OCCO)c1` it was 0.961.
With `C[C@@H]1C=CCC(=O)OC[C@H](C)C(=O)N2CCC[C@H]2C(=O)OC1` the figure was -0.764; with `CCCC=C(CCC)[C@@H](NC(=O)c1ccc(-c2ccccc2)cc1)c1ccc(C(=O)OC)cc1`, 1.81.
With `CCOC(=O)[C@H](Cc1ccccc1)NC(=O)CCC1CC(OC(=O)NCc2ccc3c(c2)OCO3)CC2(CCCC(COC(=O)NCC3CCCCC3)O2)O1` (stereo partly specified) the figure was 0.909.
`COc1ccc(COC(=O)NN=C2C[C@@H](O)[C@@H](O)[C@@H]3[C@@H]4C(=O)N(c5ccc(F)cc5F)C(=O)[C@@H]4CC[C@@H]23)cc1`: the z-score is -1.12.
In the case of `CC(C)[C@@H](OCc1ccccc1)[C@H](C)C=NO[C@H](C)c1cn([C@H](CO)Cc2ccccc2)nn1`, the z-score was -1.41.
In the case of `COC(=O)[C@H](C)NC(=O)CCC1CC(OC(=O)NCc2cccc3ccccc23)CC2(CCCC(COC(=O)NCCc3ccc(Cl)cc3)O2)O1` (stereo partly specified) it was 1.55; in that of `COc1ccc(-c2nc3c(c4c2C[C@H](C)OC4)CN(CCC(C)C)CC3)cc1`, 0.684.
On to `O=C(NN=C1C[C@@H](O)[C@@H](O)[C@@H]2[C@@H]3C(=O)N(c4cccc(Oc5ccccc5)c4)C(=O)[C@@H]3CC[C@H]12)OCc1ccccc1`, for which the z-score stood at 0.825.
With `CCOC(=O)CCN1C(=O)[C@H]2[C@H]3[C@H](O)[C@H](O)CC(=NNC(=O)OCc4ccc(OC)cc4)[C@@H]3CC[C@H]2C1=O` the figure was -0.974; with `CCN1C(=O)[C@H]2[C@H]3[C@H](O)C=CC(=O)[C@@H]3CC[C@H]2C1=O`, -0.204.
In the case of `C=C(CCCC)C(=O)CC[C@@H](OC(C)=O)c1cccc(OCCO)c1` it was -3.02; in that of `O=C1C[C@]2(c3ccc([N+](=O)[O-])cc3)C(=O)N(CCN3CCOCC3)c3cc(CO)ccc3[C@H]2N1CC12CC3CC(CC(C3)C1)C2`, -2.03.
In the case of `[N-]=[N+]=NCc1ccccc1[C@@H]1OC(c2ccc(OCCCO)cc2)=N[C@]1(Cc1ccccc1)C(=O)N1CCOCC1`, the z-score is -1.21.
For `CC(C)N1CC=CC23O[C@@H]4C=CCCOC(=O)C4[C@H]2C(=O)N(CCCCCCO)[C@@H]3C1=O` (stereo partly specified), the z-score was found to be 1.52.
On to `CCCNC(=O)[C@@H]1c2ccccc2C(=O)N(Cc2ccccc2Cl)[C@H]1c1ccc(CO)cc1`, for which the z-score was -0.33.
With `CCN1C(=O)[C@H]2[C@H]3[C@H](O)[C@H](O)CC(=NOCc4ccccc4)[C@H]3CC[C@H]2C1=O` the figure was -0.385; with `C[C@H](c1ccccc1)N1C(=O)[C@H]2[C@H]3[C@H](O)[C@H](O)CC(=O)[C@@H]3CC[C@H]2C1=O`, -0.092; with `COC(=O)C1=C(C)[C@@H](O)[C@@H](C)[C@H](c2c(OC)c(OC)c(C)c(OC)c2OC)O1`, 0.536.
With `CC(=O)OC[C@H]1O[C@H](CC=NOC[C@@H](C)[C@H](OCc2ccccc2)C(C)C)C=C[C@@H]1OC(C)=O` the figure was -2.35.
